# Reference: PubChem BioAssay (NCI)
# Compounds without any hit were thinned out: in the full panel of roughly 83,000, 20% have a hit.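 Values shown are percent growth following 48 h exposure of cells in 96-well plates to a single concentration of compound; below 10 was considered active.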 Unmarked numbers belong to inactive results. Calls of active or inactive are those of the source.
# What was measured:
# Test in all cases: NCI-60 one-dose screen, 48 h (100 = growth as untreated, 0 = no growth, -100 = all killed)
# Conditions in all cases: 10 µM unless noted
# NCI-H23 lung = tested on: NCI-H23 lung
# NCI-H226 lung = tested on: NCI-H226 lung
# NCI-H322M lung = tested on: NCI-H322M lung
# HOP-62 NSCLC = tested on: HOP-62 NSCLC
# NCI-H460 lung = tested on: NCI-H460 lung
# HOP-92 NSCLC = tested on: HOP-92 NSCLC
# NCI-H522 lung = tested on: NCI-H522 lung
# A549/ATCC NSCLC = tested on: A549/ATCC NSCLC
# 786-0 renal = tested on: 786-0 renal
# COLO 205 colon = tested on: COLO 205 colon
SMILES,growth (NCI-H23 lung),growth (NCI-H226 lung),growth (NCI-H322M lung),growth (HOP-62 NSCLC),growth (NCI-H460 lung),growth (HOP-92 NSCLC),growth (NCI-H522 lung),growth (A549/ATCC NSCLC),growth (786-0 renal),growth (COLO 205 colon)
CN1CCN(c2ccc(OC(F)(F)F)c(Nc3ncc4c(n3)-c3c(c(C(N)=O)nn3CCO)CC4)c2)CC1,26%,57.8%,58.1%,5.17% (active),5.8% (active),25.8%,-22% (active),9.12% (active),17%,-15.4% (active)
Nc1nc(N)c2nc(-c3cccc(O)c3)c(-c3cccc(O)c3)nc2n1,82.5%,78.5%,47%,54.1%,92.8%,49.5%,49.3%,75.1%,65.7%,79%
O=C1C=CC2(NN=C(c3ccccc3)N2c2cccc(Cl)c2)C(Cl)=C1 (stereo not given),85.9%,86.5%,82.6%,63.8%,91.8%,84.5%,36.6%,80.1%,98%,103%
CCCNC(=O)c1cn2ncnc(Nc3cc(C(=O)NC4CC4)ccc3C)c2c1C,24.6%,42.1%,47.5%,81.1%,66.8%,74.6%,79.1%,63.3%,99%,88.9%
CCOc1cc2ncc(C#N)c(Nc3ccc(OCc4ccccn4)c(Cl)c3)c2cc1NC(=O)/C=C/CN(C)C,39.9%,47.2%,0.942% (active),38.6%,-62.2% (active),39.3%,6.98% (active),22.3%,-74.7% (active),27.4%
Cc1cn(-c2cc(NC(=O)c3ccc(C)c(Nc4nccc(-c5cccnc5)n4)c3)cc(C(F)(F)F)c2)cn1,49.2%,67.1%,69.3%,47.5%,63.7%,70.7%,41.5%,45.5%,71.4%,19.8%
O=C(Cc1ccc(/C=C/C(=O)c2ncc[nH]2)cc1)Nc1ccc(S(F)(F)(F)(F)F)cc1,68.5%,93.7%,95%,93.8%,98.2%,97%,65.8%,76.7%,88.5%,82.7%
CC/C(=C(\c1ccc(OCCN2CCCCCCC2)cc1)c1ccc(OC(=O)C2CCCCC2)cc1)c1ccc(Cl)cc1,99.4%,100%,80.9%,102%,106%,90.3%,89.4%,104%,104%,123%
Cc1cc2c(-c3nc4ccccn4c3NC3CCCCC3)c(O)c(O)cc2c(O)c1-c1c(C)cc2c(-c3nc4ccccn4c3NC3CCCCC3)c(O)c(O)cc2c1O,30.7%,53.6%,54.9%,26%,19.2%,-3.03% (active),15.1%,22.8%,72.4%,14.8%
Fc1ccc(NCc2cn(-c3ccccc3)nc2-c2ccc(OCc3ccccc3)cc2)cc1Cl,82%,102%,105%,76.6%,110%,91.2%,58.5%,83.3%,88.7%,100%
CCc1nc2cc(F)c(/C=C/C(=O)NO)cc2c(=O)n1CCc1ccccc1,25.9%,32.7%,23.1%,5.35% (active),7.49% (active),15.5%,-7.46% (active),14.9%,-5.29% (active),-23.3% (active)
Cc1ccsc1C(NC(=O)c1ccccc1)c1cc(Cl)c2cccnc2c1O (stereo not given),28.1%,38.5%,32%,15%,7.44% (active),35%,9.39% (active),14.3%,18.2%,11.7%
O=C(O)C1(Cc2cccc(Nc3nccs3)n2)CCC(Oc2cccc(Cl)c2F)CC1 (stereo not given),66%,82.8%,76.4%,49.8%,15.2%,102%,-3.77% (active),41.9%,75%,59.5%
Nc1c2c(c(O)c3c1=C(CO)C=N3)=NCCS2,-43.9% (active),-85.9% (active),-96% (active),-79.3% (active),-60.5% (active),-71.2% (active),-46.4% (active),-72% (active),-82.6% (active),-72.8% (active)
COc1cc(-c2nc(C(=O)Nc3ccc(C)cc3)nn2-c2ccc(F)c(F)c2)cc(OC)c1OC,97.1%,102%,96%,86%,106%,114%,48%,96.2%,98.6%,95.8%
Cn1ccnc1C(=O)/C=C/c1ccc(CC(=O)Nc2ccc(Br)cc2)cc1,24.5%,43.2%,6.4% (active),-32.7% (active),-11.2% (active),61.1%,2.89% (active),3.64% (active),7.96% (active),6.56% (active)
CC(C)c1ccc(/C=N/Nc2nc3ccccc3s2)cc1,80.4%,81.7%,96%,87.8%,95.2%,82.5%,85%,85.8%,108%,88.5%
CC(C)(O)CC(=O)NCCn1ccc2ncnc(Nc3ccc(Oc4cccc(C(F)(F)F)c4)c(Cl)c3)c21,20%,26.1%,-2.67% (active),-12.2% (active),11.1%,-23.1% (active),-20.4% (active),1.14% (active),22.6%,-67.4% (active)
Nc1ncnc2c1ccn2-c1cccc(NC(=O)c2ccc(N3CCOCC3)c(C(F)(F)F)c2)c1,49.8%,60%,80.6%,71.3%,28.8%,20.5%,18.7%,28.1%,86.4%,49%
Clc1ccc(Nc2nccc(Nc3ccc4[nH]ncc4c3)n2)cc1,45.7%,28.2%,74.8%,65.5%,41%,-0.955% (active),20.8%,50.2%,57.4%,42.2%
O=C(c1ccccc1)C(c1ccccc1)N1CCOCC1 (stereo not given),96.9%,94.8%,105%,94.7%,103%,103%,90.4%,90.2%,104%,109%
Cc1ccc(Nc2nccc(N(C)c3ccc4c(C)n(C)nc4c3)n2)cc1S(N)(=O)=O,15.6%,27.5%,7.5% (active),12.4%,21.5%,-56.2% (active),10.7%,5.92% (active),35.7%,-10.3% (active)
CCOc1ccc(N=C(C)Nc2ccc(OCC)cc2)cc1,102%,110%,124%,109%,102%,81.9%,128%,95.3%,104%,102%
CCCCCCC1(/C=N/NC(N)=O)NC(=O)NC1=O (stereo not given),94%,91.4%,102%,78.3%,111%,110%,58%,70.5%,98.2%,91.9%
CN[C@@H]1C[C@H]2O[C@@](C)([C@@H]1OC)n1c3ccccc3c3c4c(c5c6ccccc6n2c5c31)C(=O)N[C@H]4O,-48.8% (active),-47.1% (active),-25.8% (active),-60.8% (active),-63.7% (active),-9.92% (active),-37.2% (active),-36.8% (active),-87.5% (active),-80.8% (active)
CNC(=O)c1ccc(Nc2ncc(C(F)(F)F)c(NCc3nccnc3N(C)S(C)(=O)=O)n2)cc1,-16.8% (active),2.77% (active),1.99% (active),-23.5% (active),0.647% (active),-13.6% (active),-25.2% (active),-14.4% (active),8.71% (active),-66.2% (active)
O=c1nc2c(-c3nc4ccccc4s3)n[nH]n2c2sc3c(c12)CCCC3,98.2%,90.1%,107%,90.5%,102%,90.7%,99.9%,96.1%,102%,106%
